PubChem BioAssay AID2129 (The Scripps Research Institute Molecular Screening Center, 2009)
About 2,200 (0.69%) of roughly 320,000 compounds were called active. What follows is part of a selection rich in actives, with near analogues and random picks from the rest. Values without a mark were called inactive.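 Rule for the calls: active = inhibition above the mean of all tested compounds plus 3 SD, cutoff set per campaign (cut at about 30% in these data); inactive = the rest.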

Each compound was assayed against Bcl-2-like protein 1 (Homo sapiens) (UniProt Q07817) (assay: inhibitors of human Bcl-xL, primary screen, biochemical, fluorescence polarization, HTS (AID 2129;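 note: 0% = DMSO wells and 100% = unlabeled Bim-BH3 peptide competitor; inhibitors lower millipolarization by displacing the labeled peptide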)). Settings: GST-Bcl-xL / FITC-Bim BH3 peptide fluorescence polarization; at 10.9 µM; stronger effect = higher value.
Bcl-2-like protein 1 (Homo sapiens), sequence (Q07817 whole entry, looked up): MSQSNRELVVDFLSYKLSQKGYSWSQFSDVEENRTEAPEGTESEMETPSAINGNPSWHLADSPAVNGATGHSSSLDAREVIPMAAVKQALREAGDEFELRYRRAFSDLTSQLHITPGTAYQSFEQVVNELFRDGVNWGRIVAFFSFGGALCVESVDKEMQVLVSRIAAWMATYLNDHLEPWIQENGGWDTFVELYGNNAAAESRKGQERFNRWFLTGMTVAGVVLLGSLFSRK

Question: `COc1ccc(CNC(=O)c2cc3c(=O)n4ccccc4nc3n(CC3CCCO3)c2=N)cc1` (stereo not drawn) was tested. Which inhibition did it give?
Answer: 8.61%

Question: `COc1ccc(C2=CC(c3cccc(OC)c3)n3nnnc3N2)cc1` (stereo not drawn) was tested. Which inhibition did it give?
Answer: 29.1%

Question: For `CCOc1ccc(N2C(=O)Nc3ccccc3C2(O)C(=O)NCc2ccco2)cc1` (stereo not drawn), which inhibition is on record?
Answer: 2.5%

Question: `Cc1ccc(S(=O)(=O)N(Cc2ccc(Cl)cc2)c2ccccc2C(=O)NCc2cccnc2)cc1` was tested. Which inhibition did it give?
Answer: 0.59%

Question: For `O=C(NCc1ccccn1)Nc1ccc(Cl)cc1`, which inhibition is on record?
Answer: 1.5%

Question: Which inhibition does the source give for `NC(=O)c1ccc(Nc2ccc3c(c2)CCC3)c([N+](=O)[O-])c1` here?
Answer: 2.16%

Question: With `COc1cccc(NC(=S)N(CCc2c(C)[nH]c3ccccc23)Cc2ccco2)c1` as the compound, how does the inhibition read?
Answer: -0.26%

Question: Which inhibition does the source give for `CCCN1CC=C2C(C#N)=C(N)C(C#N)(C#N)C(c3cc(OC)ccc3OC)C2C1` (stereo not drawn) here?
Answer: 68.3% (active)

Question: Which inhibition does the source give for `COc1cccc2c1OCC(CN1CCN(C3CCCCC3)C(CCO)C1)=C2` (stereo not drawn) here?
Answer: 2.11%

Question: `CCOC(=O)C1=C(O)/C(=C/c2ccc(OCC(=O)Nc3ccc(C)cc3)cc2)N=C1C` was tested. Which inhibition did it give?
Answer: -2.9%

Question: `CCOC(=O)c1ccc(NC(=O)c2c(NCc3ccccc3)[nH]c(=O)[nH]c2=O)cc1` was tested. Which inhibition did it give?
Answer: 2.87%

Question: With `COc1ccc(NC(=O)CN(C)C(=O)c2cc(-c3ccc(C)o3)nc3ccccc23)cc1` as the compound, how does the inhibition read?
Answer: 1.46%

Question: How did the inhibition turn out when `Cc1ccc2c(Cl)c(C(=O)NCCCn3ccnc3)sc2c1` was run?
Answer: 6.22%

Question: For `O=c1cc(CO)oc(C(Nc2cccc([N+](=O)[O-])c2)c2ccccn2)c1O` (stereo not drawn), which inhibition is on record?
Answer: 13.9%

Question: With `COc1ccc(C2C=C(c3ccc(Br)cc3)Nc3nc(NS(C)(=O)=O)nn32)cc1` (stereo not drawn) as the compound, how does the inhibition read?
Answer: 164% (active)

Question: `C1=C(N2CCOCC2)/C(=C/c2nc3ccccc3[nH]2)CC1` was tested. Which inhibition did it give?
Answer: 88.2% (active)

Question: Which inhibition does the source give for `O=C1N[C@@H](Cc2ccccc2)C(=O)N2[C@H]1C[C@]1(Br)c3ccccc3N(S(=O)(=O)c3ccccc3)[C@H]21` here?
Answer: 10.4%

Question: How did the inhibition turn out when `Cc1ccc([N+](=O)[O-])c(OCCCNCC(C)O)c1` (stereo not drawn) was run?
Answer: 8.16%

Question: Which inhibition does the source give for `O=C(Cn1cnc2ccccc21)Nc1ccccc1-c1ccccc1` here?
Answer: 7.35%

Question: How did the inhibition turn out when `CCOC(=O)c1c(C)n(C)c2ccc(OC)c(NC(=O)CN3CCC4(CC3)OCCO4)c12` was run?
Answer: -7.5%

Question: Which inhibition does the source give for `Cc1cc(C(=O)NC2CCN(Cc3ccccc3)CC2)n[nH]1` here?
Answer: 1.91%

Question: For `CC(C)(C)CC(C)(C)NCC(O)COCCOc1ccc(Br)cc1` (stereo not drawn), which inhibition is on record?
Answer: -1.57%

Question: With `CC(C)[C@@H](NC(=O)OC(C)(C)C)C(=O)NCC1CCC(C(=O)N[C@@H](Cc2ccccc2)C(=O)O)CC1` (stereo partly drawn) as the compound, how does the inhibition read?
Answer: 7.31%

Question: Which inhibition does the source give for `COc1ccc2nc(N3CCCC(O)C3)c(C#N)cc2c1` (stereo not drawn) here?
Answer: 32% (active)

Question: Which inhibition does the source give for `O=C(CC1N=C2c3ccccc3N=C(SCc3ccccc3Cl)N2C1=O)NCc1ccco1` (stereo not drawn) here?
Answer: 15%

Question: Which inhibition does the source give for `C=C(C)C(=O)O[C@H]1C/C(C)=C\C(=O)/C=C(\C)[C@H](O)[C@@H]2OC(=O)C(=C)[C@@H]21` here?
Answer: 3.95%

Question: `Cc1cccc(C)c1NC(=O)CN(C)C(=O)CCC(=O)c1ccccc1` was tested. Which inhibition did it give?
Answer: 7.72%

Question: Which inhibition does the source give for `Cc1cccc(OCC(=O)NCC(=O)N/N=C/c2ccc(N(C)C)cc2)c1` here?
Answer: 2.63%
